Data from the supplement of paper PMC12645437, “Orthogonal IMiD-Degron Pairs Induce Selective Protein Degradation in Cells” (ACS Chemical Biology, 2025).
Over roughly 8,300 sequences, “log2 fold change of degron read counts, EGFP-low vs EGFP+ sorted cells (limma voom), compound-induced degradation” has its median near -1.1; the highest 2% begin near 3.2. This excerpt belongs to a sample that is enriched for the highest values.

T1: CRBN, Q96SW2
T1 chain: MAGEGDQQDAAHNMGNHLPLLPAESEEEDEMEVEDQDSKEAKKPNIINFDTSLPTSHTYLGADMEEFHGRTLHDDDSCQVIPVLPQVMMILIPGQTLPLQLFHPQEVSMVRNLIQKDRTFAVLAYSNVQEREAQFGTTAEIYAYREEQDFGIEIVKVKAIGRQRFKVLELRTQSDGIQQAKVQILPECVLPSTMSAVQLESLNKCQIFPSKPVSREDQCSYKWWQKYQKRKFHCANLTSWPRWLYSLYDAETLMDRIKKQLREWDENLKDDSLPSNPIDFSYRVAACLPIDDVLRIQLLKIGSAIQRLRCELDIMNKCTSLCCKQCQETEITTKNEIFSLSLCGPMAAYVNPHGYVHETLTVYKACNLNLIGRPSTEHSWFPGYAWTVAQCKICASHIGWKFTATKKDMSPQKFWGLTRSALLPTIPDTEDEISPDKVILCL

B1: 46F_47M_49E_50I_52G_53H_54L_55F_67L_, Q9UKT9 (peptide)
chain: FMCEICGHLFTQKGNLLRHIKL
B2: 46F_47N_49P_50I_52G_53R_54W_55F_67L_, Q9UKT9 (peptide)
chain: FNCPICGRWFTQKGNLLRHIKL
B3: 46F_47T_49S_50V_52G_53H_54F_55F_67L_, Q9UKT9 (peptide)
chain: FTCSVCGHFFTQKGNLLRHIKL
B4: 46F_47C_49D_50Q_52G_53A_54Q_55F_67L_, Q9UKT9 (peptide)
chain: FCCDQCGAQFTQKGNLLRHIKL
B5: 46F_47W_49N_50Q_52G_53R_54S_55F_67L_, Q9UKT9 (peptide)
chain: FWCNQCGRSFTQKGNLLRHIKL
B6: 46L_47V_49E_50I_52G_53F_54D_55C_67L_, Q9UKT9 (peptide)
chain: LVCEICGFDCTQKGNLLRHIKL
B7: 46F_47D_49N_50Q_52G_53A_54F_55F_67L_, Q9UKT9 (peptide)
chain: FDCNQCGAFFTQKGNLLRHIKL
B8: 46F_47R_49D_50V_52G_53A_54L_55F_67L_, Q9UKT9 (peptide)
chain: FRCDVCGALFTQKGNLLRHIKL
B9: 46L_47N_49P_50I_52G_53F_54D_55C_67L_, Q9UKT9 (peptide)
chain: LNCPICGFDCTQKGNLLRHIKL
B10: 46F_47R_49E_50Q_52G_53A_54S_55F_67L_, Q9UKT9 (peptide)
chain: FRCEQCGASFTQKGNLLRHIKL
B11: 46L_47K_49E_50I_52G_53F_54R_55C_67L_, Q9UKT9 (peptide)
chain: LKCEICGFRCTQKGNLLRHIKL
B12: 46L_47Q_49E_50I_52G_53F_54R_55C_67L_, Q9UKT9 (peptide)
chain: LQCEICGFRCTQKGNLLRHIKL
B13: 46L_47Y_49E_50I_52G_53F_54M_55C_67L_, Q9UKT9 (peptide)
chain: LYCEICGFMCTQKGNLLRHIKL
B14: 46L_47A_49E_50I_52G_53F_54M_55C_67L_, Q9UKT9 (peptide)
chain: LACEICGFMCTQKGNLLRHIKL
B15: 46L_47A_49E_50I_52G_53F_54I_55C_67L_, Q9UKT9 (peptide)
chain: LACEICGFICTQKGNLLRHIKL
B16: 46L_47F_49E_50I_52G_53F_54R_55C_67L_, Q9UKT9 (peptide)
chain: LFCEICGFRCTQKGNLLRHIKL
B17: 46L_47Y_49E_50I_52G_53F_54I_55C_67L_, Q9UKT9 (peptide)
chain: LYCEICGFICTQKGNLLRHIKL
B18: 46L_47L_49E_50I_52G_53F_54R_55C_67L_, Q9UKT9 (peptide)
chain: LLCEICGFRCTQKGNLLRHIKL
B19: 46L_47I_49E_50I_52G_53F_54R_55C_67L_, Q9UKT9 (peptide)
chain: LICEICGFRCTQKGNLLRHIKL
B20: 46L_47C_49E_50I_52G_53F_54M_55C_67L_, Q9UKT9 (peptide)
chain: LCCEICGFMCTQKGNLLRHIKL
B21: 46L_47C_49E_50I_52G_53F_54I_55C_67L_, Q9UKT9 (peptide)
chain: LCCEICGFICTQKGNLLRHIKL
B22: 46L_47E_49E_50I_52G_53F_54R_55C_67L_, Q9UKT9 (peptide)
chain: LECEICGFRCTQKGNLLRHIKL

Target: T1, CRBN, Q96SW2
Assay: log2 fold change of degron read counts, EGFP-low vs EGFP+ sorted cells (limma voom), compound-induced degradation; higher = more compound-induced degradation of the degron-EGFP fusion; degrons are variants of IKZF1/3 zinc finger 2; compound dose not given here
Settings: Jurkat, 18 h
[1] = compound: compound 19 (5-tert-butyl-thalidomide)
[2] = compound: compound 22 (5-morpholino-thalidomide)
[3] = compound: compound 33 (diphenyl IMiD analogue)
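Also: pooled lentiviral library of zinc finger degron-EGFP fusions in mCherry-positive Jurkat cells, FACS-sorted after compound exposure, with degron abundance counted by next-generation sequencing.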

Sequence	log2 fold change of degron read counts [1]	log2 fold change of degron read counts [2]	log2 fold change of degron read counts [3]	log2 fold change of degron read counts (compound: thalidomide)
B1	-2.89	-3.26	-2.2	-2.63
B2	-0.803	-0.856	0.232	-0.248
B3	-1.8	-2.26	-2.2	-2.2
B4	-1.9	-1.68	-1.17	-2.37
B5	-1.96	-2.11	-1.99	-2.07
B6	-3.07	-2.83	-2.91	-1.81
B7	-1.58	-1.99	-2.03	-1.65
B8	-2.19	-2.03	0.228	-1.08
B9	-1.95	-1.67	-1.11	-0.883
B10	-1.07	-1.32	0.513	-0.516
B11	-1.07	-2.46	-2.5	-0.336
B12	1.29	1.55	1.26	3.58
B13	3.38	3.27	2.53	1.05
B14	2.65	1.33	0.0952	0.132
B15	1.83	0.461	-0.53	-0.408
B16	3.71	3.64	1.36	2.31
B17	2.99	3.26	2.2	0.746
B18	0.785	-1.31	0.385	2.48
B19	1.24	2.26	1.57	3.01
B20	1.12	1.14	1.45	1.31
B21	0.819	0.557	1.54	1.05
B22	0.728	-0.831	2.02	3.15
